Source: PubChem BioAssay (NCI)
This is part of a sample that, as a whole, favours compounds with a hit. Of some 79,000 tested, about 15% had one in any assay. The source made the active and inactive calls. No stated cut-off is given here; in the data, active means growth inhibition above about 70%; inactive means the rest.

What was measured:
[1] = NCI Yeast Anticancer Drug Screen. Data for the rad52 strain (AID 147);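 further: 0% = growth of vehicle-treated control cultures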; details: S. cerevisiae rad52 mutant growth inhibition, hits give high values
Procedure, shortened: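 Growth of repair-deficient yeast cells was compared between compound-treated and vehicle-treated cultures to give percent inhibition.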

[2] = NCI Yeast Anticancer Drug Screen. Data for the wt1 strain (AID 149);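 further: 0% = growth of vehicle-treated wt1 cultures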; details: S. cerevisiae wt1 strain (SPY 50644) growth inhibition, hits give high values
Procedure, shortened: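 Vehicle-normalised growth inhibition; strain wt1; compound exposure.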

[3] = NCI Yeast Anticancer Drug Screen. Data for the rad50EPP+ strain (AID 151);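 further: 0% = growth of vehicle-treated control cultures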; details: S. cerevisiae rad50 mutant strain, hits give high values
Procedure, shortened: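 Measured: growth inhibition of rad50EPP+ yeast. Reference: vehicle-treated controls. Screen uses strains with defined genetic alterations in DNA damage repair or cell cycle control.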

[4] = NCI Yeast Anticancer Drug Screen. Data for the mgt1 strain (AID 153); details: S. cerevisiae mgt1 mutant growth inhibition, hits give high values
Procedure, shortened: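 Compounds were applied to mgt1 mutant yeast, and growth was then compared against vehicle-treated control cultures to give percent inhibition.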

[5] = NCI Yeast Anticancer Drug Screen. Data for the rad50 strain (AID 155);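 further: 0% = growth of vehicle-only cultures of the same strain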; details: S. cerevisiae rad50 strain growth inhibition, hits give high values
Procedure, shortened: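 A DNA repair-deficient yeast mutant serves as the test organism; compound-induced growth inhibition is calculated against vehicle-treated cells.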

[6] = NCI Yeast Anticancer Drug Screen. Data for the mec2-1 strain (AID 157); details: S. cerevisiae mec2-1 strain, hits give high values
Procedure, shortened: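 Compounds were applied to mec2-1 yeast cells. Their growth was then compared with that of vehicle-treated cultures to give growth inhibition.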

[7] = NCI Yeast Anticancer Drug Screen. Data for the rad14 strain (AID 159);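 further: 0% = growth of vehicle-treated control cultures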; details: S. cerevisiae rad14 strain growth inhibition, hits give high values
Procedure, shortened: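 Vehicle-treated cultures served as the baseline for growth inhibition of a DNA repair-mutant yeast strain exposed to each compound.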

[8] = NCI Yeast Anticancer Drug Screen. Data for the sgs1 mgt1 strain (AID 161);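 further: 0% = growth of cultures given vehicle only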; details: S. cerevisiae sgs1 mgt1 strain, hits give high values
Procedure, shortened: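 Yeast cells carrying a defined DNA-repair defect were exposed to test compounds. Growth inhibition was measured relative to vehicle-treated controls.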

[9] = NCI Yeast Anticancer Drug Screen. Data for the CLN2oe strain (AID 163);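 further: 0% = growth of vehicle-only control cultures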; details: S. cerevisiae CLN2oe strain, hits give high values
Procedure, shortened: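 Cells of an engineered yeast line with disturbed cell-cycle regulation are treated with compound. Inhibition of growth is then calculated relative to the vehicle-treated reference.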

[10] = NCI Yeast Anticancer Drug Screen. Data for the cln2 rad14 strain (AID 165);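 further: 0% = growth equal to vehicle treated cultures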; details: S. cerevisiae cln2 rad14 strain, hits give high values
Procedure, shortened: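 Strain: cln2 rad14 yeast, altered in cell cycle control and DNA damage repair. Read-out: growth inhibition vs vehicle.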

[11] = NCI Yeast Anticancer Drug Screen. Data for the bub3 strain (AID 167); details: S. cerevisiae bub3 mutant strain, hits give high values
Procedure, shortened: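 Inhibition values come from growth of compound-treated mutant yeast normalised to vehicle-treated controls.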

[12] = NCI Yeast Anticancer Drug Screen. Data for the wt2 strain (AID 169);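 further: 0% = growth of vehicle-treated yeast cultures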; details: S. cerevisiae wt2 strain growth inhibition, hits give high values
Procedure, shortened: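 Growth of compound-treated yeast is measured and expressed as inhibition relative to vehicle-only controls.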

[13] = NCI Yeast Anticancer Drug Screen. Data for the mlh1 strain (AID 171);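 further: 0% = growth of vehicle-treated control cultures of the same strain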; details: S. cerevisiae mlh1 strain growth inhibition, hits give high values
Procedure, shortened: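 Test agents were incubated with yeast bearing a defined DNA damage repair or cell cycle control alteration; values are growth inhibition normalised to vehicle-treated cultures.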

[14] = NCI Yeast Anticancer Drug Screen. Data for the mlh1 rad18 strain (AID 175); details: S. cerevisiae mlh1 rad18 strain growth inhibition, hits give high values
Procedure, shortened: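 A repair-deficient yeast strain is exposed to test compound, and growth is scored relative to vehicle-treated controls.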

[15] = NCI Yeast Anticancer Drug Screen. Data for the rad18 strain (AID 177); details: S. cerevisiae rad18 mutant growth inhibition, hits give high values
Procedure, shortened: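 DNA-repair-defective yeast; compound treatment; growth inhibition scored against vehicle.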

[16] = at 5.0 µM (retest, dose inferred, filed as 0.5)
[17] = at 50.0 µM (retest, dose inferred, filed as 5.0)

Measured: growth inhibition

CC(C)[Si]1(C(C)C)OCC2OC(n3cnc4c(N)ncnc43)C(N)C2O[Si](C(C)C)(C(C)C)O1 (stereo unspecified)
inactive: [1]; at 1.2 µM 3% | [1]; at 3.7 µM 9% | [1]; at 11.0 µM 32% | [2]; at 1.2 µM 5% | [2]; at 3.7 µM 11% | [2]; at 11.0 µM 34% | [3]; at 1.2 µM 10% | [3]; at 3.7 µM 20% | [3]; at 11.0 µM 15% | [3]; at 33.0 µM 24% | [4]; at 1.2 µM 19% | [4]; at 3.7 µM 16% | [4]; at 11.0 µM 20% | [5]; at 1.2 µM 7% | [5]; at 3.7 µM 10% | [5]; [16] 38% | [5]; at 11.0 µM 41% | [6]; at 1.2 µM 19% | [6]; at 3.7 µM -5% | [6]; [16] 14% | [6]; at 11.0 µM 14% | [7]; at 1.2 µM -1% | [7]; at 3.7 µM 1% | [7]; at 11.0 µM 13% | [8]; [16] 7% | [9]; at 1.2 µM 14% | [9]; at 3.7 µM 2% | [9]; at 11.0 µM 5% | [10]; [16] 18% | [11]; at 1.2 µM -3% | [11]; at 3.7 µM -10% | [11]; [16] -26% | [11]; at 11.0 µM 9% | [12]; at 1.2 µM -50% | [12]; at 3.7 µM -34% | [13]; at 1.2 µM 3% | [13]; at 3.7 µM 14% | [13]; at 11.0 µM 32% | [14]; [16] 47%
active: [1]; at 33.0 µM 98% | [1]; at 100.0 µM 98% | [2]; at 33.0 µM 98% | [2]; at 100.0 µM 98% | [3]; at 100.0 µM 89% | [4]; at 33.0 µM 98% | [4]; at 100.0 µM 98% | [5]; at 33.0 µM 98% | [5]; [17] 98% | [5]; at 50.0 µM 89.8% | [5]; at 100.0 µM 98% | [6]; at 33.0 µM 98% | [6]; [17] 99% | [6]; at 50.0 µM 90.4% | [6]; at 100.0 µM 98% | [7]; at 33.0 µM 98% | [7]; at 100.0 µM 98% | [8]; [17] 99% | [8]; at 50.0 µM 88.8% | [9]; at 33.0 µM 97% | [9]; at 100.0 µM 98% | [10]; [17] 99% | [10]; at 50.0 µM 89.3% | [11]; at 33.0 µM 97% | [11]; [17] 99% | [11]; at 50.0 µM 86.5% | [11]; at 100.0 µM 98% | [12]; at 11.0 µM 93% | [12]; at 33.0 µM 98% | [12]; at 100.0 µM 97% | [13]; at 33.0 µM 97% | [13]; at 100.0 µM 98% | [14]; [17] 99% | [14]; at 50.0 µM 87.4%

O=C1c2ccccc2-c2ccc(N=Cc3ccccc3)cc21
inactive: [1]; at 1.2 µM -6% | [1]; at 3.7 µM -8% | [1]; at 11.0 µM 10% | [1]; at 33.0 µM 68% | [2]; at 1.2 µM 1% | [2]; at 3.7 µM 8% | [2]; at 11.0 µM 14% | [2]; at 33.0 µM 27% | [2]; at 100.0 µM 69% | [3]; at 1.2 µM -2% | [3]; at 3.7 µM 24% | [3]; at 11.0 µM 34% | [4]; at 1.2 µM -4% | [4]; at 3.7 µM -2% | [4]; at 11.0 µM -5% | [4]; at 33.0 µM -1% | [4]; at 100.0 µM 58% | [5]; at 1.2 µM -14% | [5]; at 3.7 µM -11% | [5]; [16] 8% | [5]; at 11.0 µM 26% | [5]; at 33.0 µM 66% | [5]; [17] 51% | [6]; at 1.2 µM -4% | [6]; at 3.7 µM -2% | [6]; [16] 4% | [6]; at 11.0 µM -3% | [6]; at 33.0 µM 2% | [6]; [17] 21% | [6]; at 50.0 µM 5% | [6]; at 100.0 µM 24% | [7]; at 1.2 µM 3% | [7]; at 3.7 µM 2% | [7]; at 11.0 µM 3% | [7]; at 33.0 µM 18% | [7]; at 100.0 µM 45% | [8]; [16] 5% | [8]; [17] 27% | [8]; at 50.0 µM 36.9% | [9]; at 1.2 µM -7% | [9]; at 3.7 µM -11% | [9]; at 11.0 µM -13% | [9]; at 33.0 µM -8% | [9]; at 100.0 µM 24% | [10]; [16] -2% | [10]; [17] 9% | [10]; at 50.0 µM 6.45% | [11]; at 1.2 µM -6% | [11]; at 3.7 µM -3% | [11]; [16] 0% | [11]; at 11.0 µM -1% | [11]; at 33.0 µM 9% | [11]; [17] 18% | [11]; at 50.0 µM 31.6% | [11]; at 100.0 µM 54% | [12]; at 1.2 µM 5% | [12]; at 3.7 µM 6% | [12]; at 11.0 µM 18% | [12]; at 33.0 µM 51% | [13]; at 1.2 µM -2% | [13]; at 3.7 µM -8% | [13]; at 11.0 µM -5% | [13]; at 33.0 µM 23% | [14]; [16] -12% | [14]; [17] 46% | [14]; at 50.0 µM 56.5% | [15]; at 1.2 µM -10% | [15]; at 3.7 µM -8% | [15]; at 11.0 µM -4% | [15]; at 33.0 µM 12%
active: [1]; at 100.0 µM 96% | [3]; at 33.0 µM 87% | [3]; at 100.0 µM 97% | [5]; at 50.0 µM 82.5% | [5]; at 100.0 µM 96% | [12]; at 100.0 µM 92% | [13]; at 100.0 µM 79% | [15]; at 100.0 µM 84%

Cc1cc(OCc2nc(N)nc(N)c2-c2ccc(Cl)c(Cl)c2)ccc1[N+](=O)[O-]
active: [5]; [17] 84% | [5]; at 50.0 µM 98.7%
inactive: [1]; at 1.2 µM 0% | [1]; at 3.7 µM 1% | [1]; at 11.0 µM 0% | [1]; at 33.0 µM -1% | [1]; at 100.0 µM -2% | [2]; at 1.2 µM 1% | [2]; at 3.7 µM 1% | [2]; at 11.0 µM 3% | [2]; at 33.0 µM 3% | [2]; at 100.0 µM 4% | [3]; at 1.2 µM -1% | [3]; at 3.7 µM -3% | [3]; at 11.0 µM -1% | [3]; at 33.0 µM -1% | [3]; at 100.0 µM -1% | [4]; at 1.2 µM 2% | [4]; at 3.7 µM 5% | [4]; at 11.0 µM 2% | [4]; at 33.0 µM 1% | [4]; at 100.0 µM 10% | [5]; at 1.2 µM 0% | [5]; at 3.7 µM 6% | [5]; [16] 51% | [5]; at 11.0 µM -3% | [5]; at 33.0 µM 2% | [5]; at 100.0 µM 2% | [6]; at 1.2 µM 2% | [6]; at 3.7 µM 3%
